The values below come from PubChem BioAssay (EPA / NIEHS).

In general, AC50 refers to the concentration giving half of the maximal activity seen.

Several values for one entry are separate records, joined by “and”; a condition that tells them apart may be missing. Identical values can stand only once. Inconclusive results are not listed. A structure can be active in one record and inactive in another. Activity calls are given as the source filed them. The calls were made as follows, unless noted: active = hit-call score of the fitted dose curve at least 0.9, where 1 is the maximum; inactive = score below 0.9.

A short description of experiment [1]: CCTE_Shafer_MEA_dev_burst_rate: CCTE's Neural Network Formation Assay for Burst Rate, Shafer Lab (AID 2284042).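 As to AC50: potency for loss of burst rate below DMSO control.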 In a few lines: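 Rat primary cortical cultures on PEI/laminin MEA; compound from plating, re-dosed at DIV 5, 9 media change. Single-electrode bursts/recording length, well mean of active electrodes; AUC over DIV 5–12 recordings; loss-of-signal vs DMSO.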

Experiment [2] in a line: CCTE_Shafer_MEA_dev_bursting_electrodes_number: CCTE's Neural Network Formation Assay for Number of Bursting Electrodes, Shafer Lab (AID 2284043; active = hit-call score of the fitted dose curve at least 0.9, where 1 is the maximum;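 as to AC50: potency is for loss of bursting electrodes relative to DMSO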). The method in brief: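 Primary rat cortical neurons plated on 16-electrode MEA wells, exposed from day 0 with compound renewed at DIV 5 and 9. Electrodes bursting ≥1 burst per 2 min counted on days 5, 7, 9 and 12; trapezoidal AUC across days, fitted for loss versus DMSO.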

A short description of experiment [3]: CCTE_Shafer_MEA_dev_per_burst_interspike_interval: CCTE's Neural Network Formation Assay for Burst Interspike Interval, Shafer Lab (AID 2284044).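 Also: mean spike spacing inside bursts as AUC over recordings on days 5 7 9 12.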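 As to AC50: potency for a decrease of within-burst interspike interval below DMSO level.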 In a few lines:
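Rat cortical primary cultures, 16 electrodes/well; compound from plating, renewed with full media change DIV 5 and 9. Spikes via adaptive detector; per-burst ISI well-mean over active bursting electrodes; AUC of DIV 5/7/9/12 recordings; loss-direction fit vs DMSO.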

Experiment [4] can be described thus: CCTE_Shafer_MEA_dev_burst_duration_mean: CCTE's Neural Network Formation Assay for Mean Burst Duration, Shafer Lab (AID 2284045).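 As to AC50: curve fitted for loss meaning shorter burst duration than DMSO.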 The method in brief:
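Primary rat cortical neurons on 48-well 16-electrode MEA plates, exposed from day 0 with renewal at DIV 5 and 9; spontaneous activity recorded on days 5, 7, 9, 12. Well-mean burst duration across bursting electrodes, collapsed as trapezoidal AUC; DMSO baseline.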

The nature of experiment [5]: CCTE_Shafer_MEA_dev_interburst_interval_mean: CCTE's Neural Network Formation Assay for Mean Interburst Interval, Shafer Lab (AID 2284046).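 Also: well-mean interburst interval of bursting electrodes as AUC over four recording days; curve fitted for decrease in interburst interval relative to DMSO.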 The method in brief:
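Rat cortical neurons, 1.5 x 10^5 cells/well, 48-well MEA; compound from day 0 through DIV 12, media and treatment renewed DIV 5/9. Recordings DIV 5, 7, 9, 12; well-mean interburst interval → trapezoidal AUC, loss direction vs DMSO.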

The nature of experiment [6]: CCTE_Shafer_MEA_dev_inter_network_spike_interval_mean: CCTE's Neural Network Formation Assay for Mean Inter-network Spike Interval, Shafer Lab (AID 2284047).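 As to AC50: potency for a decrease in mean inter-network spike interval below DMSO.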 In a few lines: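 Primary rat cortical neurons on PEI-coated 48-well MEAs (16 electrodes/well) were exposed from plating day 0 to DIV 12, with dosing renewed at DIV 5 and 9. Recordings at DIV 5, 7, 9, 12 were collapsed by trapezoidal AUC, loss-of-signal fit vs DMSO.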

Experiment [7] is described as follows: CCTE_Shafer_MEA_dev_network_spike_number: CCTE's Neural Network Formation Assay for Number of Network Spikes, Shafer Lab (AID 2284048).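 As to AC50: fit as a loss of signal meaning fewer network spikes than DMSO.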 The method in brief:
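Primary rat cortical neurons on PEI/laminin 48-well MEA plates, dosed from plating day 0 for 12 days, renewed at DIV 5 and 9. Network spike counts recorded DIV 5, 7, 9, 12, collapsed as trapezoidal AUC; DMSO baseline.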

The target of experiment [8] is Estrogen receptor (Homo sapiens) (UniProt P03372). The experiment in a line: CCTE_Deisenroth_AIME_384WELL_LUC_Shift: CCTE's 384-well Estrogen Receptor Transactivation Assay with AIME metabolic competence data shift (ERTA luciferase; difference in metabolism positive and negative), Deisenroth Lab (AID 2284041).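 Also: shift is response with S9 minus without S9 so positive means metabolism raised ER signal.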 The method in brief: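 Chemicals (0.002–200 uM, 10 points) pre-incubated 2 h with alginate-encapsulated induced male Sprague Dawley rat liver S9 or S9-free, then medium applied 24 h to VM7Luc4E2 cells; luciferase. Endpoint is per-concentration difference, S9-positive minus negative.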

Experiment [9] can be described thus: CCTE_Deisenroth_AIME_384WELL_CTox_Active: Cytotoxicity Assessment (CTOX) in CCTE's 384-well Estrogen Receptor Transactivation Assay with AIME metabolic competence (metabolism positive), Deisenroth Lab (AID 2284037; active = hit-call score of the fitted dose curve at least 0.9, where 1 is the maximum;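 also: chemicals first conditioned 2 h by alginate-bound induced rat liver S9 before cells; activity means signal loss indicating cell death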). The method in brief: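 Chemicals pre-incubated 2 hours with alginate-immobilised phenobarbital/beta-naphthoflavone-induced male Sprague Dawley rat liver S9, then conditioned medium applied 24 hour to VM7Luc4E2 cells. Viability by fluorogenic protease substrate; 10-point series 0.002 - 200 uM.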

A short description of experiment [10]: CCTE_Deisenroth_AIME_384WELL_CTox_Inactive: Cytotoxicity Assessment (CTOX) in CCTE's 384-well Estrogen Receptor Transactivation Assay without AIME metabolic competence (metabolism negative), Deisenroth Lab (AID 2284039; active = hit-call score of the fitted dose curve at least 0.9, where 1 is the maximum;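 also: cell viability via live-cell protease substrate cleaved to fluorescent probe; cells exposed 24 h to medium preincubated 2 h with alginate-water beads without S9; loss of fluorescence signal means loss of viability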). The method in brief:
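VM7Luc4E2 human breast cells received conditioned medium from a 2 h incubation of chemical with alginate-water microspheres (no S9), then were exposed 24 h. Viability was read as protease-substrate cleavage to a fluorescent probe; loss of signal was fitted bidirectionally over 0.002–200 uM.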

Estrogen receptor (Homo sapiens), sequence (P03372 whole entry, looked up): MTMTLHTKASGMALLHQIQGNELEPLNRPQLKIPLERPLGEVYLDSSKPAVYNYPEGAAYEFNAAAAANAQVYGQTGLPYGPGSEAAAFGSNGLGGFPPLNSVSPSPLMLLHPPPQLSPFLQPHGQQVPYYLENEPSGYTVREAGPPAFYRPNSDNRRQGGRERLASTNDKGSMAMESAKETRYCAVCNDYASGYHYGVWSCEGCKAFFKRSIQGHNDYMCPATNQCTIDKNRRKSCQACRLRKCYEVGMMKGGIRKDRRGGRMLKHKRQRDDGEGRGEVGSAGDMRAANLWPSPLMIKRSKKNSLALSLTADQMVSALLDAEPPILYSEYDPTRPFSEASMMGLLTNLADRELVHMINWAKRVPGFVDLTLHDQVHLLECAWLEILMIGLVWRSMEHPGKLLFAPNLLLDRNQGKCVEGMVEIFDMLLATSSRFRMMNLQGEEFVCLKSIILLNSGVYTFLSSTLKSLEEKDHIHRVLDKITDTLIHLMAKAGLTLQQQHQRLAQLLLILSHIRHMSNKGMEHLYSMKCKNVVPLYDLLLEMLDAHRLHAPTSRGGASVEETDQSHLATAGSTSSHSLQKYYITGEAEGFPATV

As to `CCCCOC(=O)c1ccccc1C(=O)OCCCC`, the call in [1], in experiment [3], in [4], in [5], in [6] and in experiment [7] was inactive. Also, the AC50 in experiment [2] was 78.4 µM (active).
With `C=CCC1=C(C)C(OC(=O)C2C(C=C(C)C)C2(C)C)CC1=O` (centres undefined), the result in experiment [8], in [1], in [3], in experiment [4], in experiment [5] and in experiment [6] was inactive. Also, the outcome in experiment [7] was inactive. Further, the AC50 was 5.72 µM (active) and 14.8 µM (active) in experiment [2]; 1.15 µM (active) in [7].
For the compound `CC(C)(C)c1ccc(CSc2cnn(C(C)(C)C)c(=O)c2Cl)cc1`, the AC50 in experiment [9] was 19800 nM (active); in [1], 4.9 nM (active); in experiment [2], 0.00281 µM (active); in [3], 4.98 nM (active); in experiment [4], 1.67 nM (active); in experiment [5], 3 nM (active). In addition, the AC50 in experiment [6] is 2.8 nM (active); in experiment [7], 0.00216 µM (active). The result in experiment [10] and in experiment [8] was inactive.
`CCCCNC(=O)n1c(NC(=O)OC)nc2ccccc21`: the compound was called inactive in experiment [1], in experiment [3], in [4], in experiment [5], in [6] and in experiment [7]. Moreover, in experiment [2], the AC50 is 15 µM (active).
Regarding `Cc1ccc(-c2c(Cl)nc(C#N)n2S(=O)(=O)N(C)C)cc1`, the figures for the AC50 in [1], in experiment [2] and in experiment [7] were 15200 nM (active), 22.3 µM (active) and 30.2 µM (active), respectively. The outcome in experiment [3], in experiment [4], in experiment [5] and in experiment [6] was inactive.
Consider `CC(Oc1ccc(Cl)cc1Cl)C(=O)O` (centres undefined), for which the result in experiment [8] was inactive.
For `CCNc1nc(Cl)nc(NC(C)C)n1`, the result in experiment [9], in experiment [8], in [1], in experiment [2], in [3] and in experiment [4] was inactive. Moreover, the result in experiment [5], in [6] and in experiment [7] was inactive.
With `CCOC(=O)CC(SP(=S)(OC)OC)C(=O)OCC` (centres undefined), the AC50 was 22.7 µM (active) and 2.98 µM (active) in experiment [1]; 14.9 µM (active) and 4.64 µM (active) in [2]; 3720 nM (active) in experiment [3]; 16.8 µM (active) and 15 µM (active) in [5]; 11.7 µM (active) in experiment [7]. The compound was called inactive in experiment [3], in experiment [4], in experiment [6] and in [7].
`N#Cc1cc(Br)c(O)c(Br)c1`: the outcome in experiment [9], in experiment [10] and in [8] was inactive.
Regarding `O=C(O)COc1nc(Cl)c(Cl)cc1Cl`, the outcome in experiment [8] was inactive.
For `COP(N)(=O)SC` (centres undefined), the result in experiment [8], in experiment [1], in experiment [3], in experiment [4], in [5] and in experiment [6] was inactive. In addition, in experiment [7], the result was inactive. Also, the AC50 in experiment [2] is 0.0901 µM (active).
For `CN(C)C(=S)SSC(=S)N(C)C`, the half-maximal activity concentration (AC50) was 12.7 nM (active) in experiment [1]; 0.00933 µM (active) in experiment [2]; 22.7 nM (active) in experiment [3]; 1.55 nM (active) in [4]; 11.6 nM (active) in experiment [5]; 11.6 nM (active) in experiment [6]. Besides, the AC50 in experiment [7] was 0.00554 µM (active).
Turning to `C=CC1(C)OC(=O)N(c2cc(Cl)cc(Cl)c2)C1=O` (centres undefined), the compound was classed as inactive in experiment [10], in experiment [1], in [3], in experiment [4], in experiment [5] and in experiment [6]. In experiment [7], the result was inactive. The results for the AC50 in experiment [8] and in experiment [2] were 42400 nM (active) and 21.6 µM (active), respectively.
For `C#CCOS(=O)OC1CCCCC1Oc1ccc(C(C)(C)C)cc1` (centres undefined), the AC50 in [9] was 18600 nM (active). For the same compound, the result in [10] and in experiment [8] was inactive.
Consider `CCON=C(CC)C1=C(O)CC(c2c(C)cc(C)cc2C)CC1=O` (centres undefined), for which the call in [9] and in experiment [8] was inactive.
For the compound `CO/C=C(/C(=O)OC)c1ccccc1Oc1cc(Oc2ccccc2C#N)ncn1`, the AC50 in [1] was 1.14 µM (active) and 1.39 µM (active); in [2], 1.42 µM (active) and 912 nM (active); in [3], 2.3 µM (active) and 2.54 µM (active); in [4] it was 1.55 µM (active) and 2.03 µM (active); in [5], 2.29 µM (active) and 1.06 µM (active); in experiment [6], 1.64 µM (active) and 17 nM (active). In addition, the AC50 in [7] is 948 nM (active) and 767 nM (active).
